Test results from PubChem BioAssay (Tox21).
“And” between values parts separate entries of the source, which are not always exact repeats. Equal values may be shown once. Records with an inconclusive call do not appear. A call without a number means that no potency is given here. The source made the active and inactive calls. Calls follow the shape of the dose curve; as a rule, active = well fitted curve in the direction sought with a large enough effect in the repeat runs; inconclusive = weak or mixed curves; inactive = no such curve, though single readings can be large; an effect the other way counts as inactive or inconclusive.

Test: qHTS assay to identify small molecule agonists of the retinoic acid receptor (RAR) signaling pathway (AID 1159553); also: potency is read from the fitted curve at half-maximal effect
Settings: C3RL4 RARE luciferase reporter, agonist, 6 h; series mostly up to 73.3 µM
In short: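 Reporter readout comes from luciferase under RARE control in C3RL4 cells; compound exposure lasts 6 hr at 37 C in 5% CO2, and luminescence is recorded following a 30 min room-temperature incubation with reagent.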
For `COCCOCCOC`, the Potency was “inactive”.
In the case of `CO[C@H]1C=CO[C@@]2(C)Oc3c(C)c(O)c4c(O)c(c(/C=N/N5CCN(C)CC5)c(O)c4c3C2=O)NC(=O)/C(C)=C\C=C[C@H](C)[C@H](O)[C@@H](C)[C@@H](O)[C@@H](C)[C@H](OC(C)=O)[C@@H]1C`, the Potency is reported as “inactive”.
In the case of `O=C1OC(c2ccc(O)cc2)(c2ccc(O)cc2)c2ccccc21`, the Potency is reported as “inactive”.
For `Cc1cccc2ccccc12`, the Potency was “inactive”.
In the case of `CCCCCCCC(=O)OCC(O)CO` (stereo unspecified), the Potency is reported as “inactive”.
For `C[C@]12CC[C@@H]3c4ccc(O)cc4C[C@@H](CCCCCCCCCS(=O)CCCC(F)(F)C(F)(F)F)[C@H]3[C@@H]1CC[C@@H]2O` (stereo partly specified), the Potency was “inactive”.
With `CC(O)COc1ccccc1` (stereo unspecified) the Potency was “inactive”.
In the case of `CCCCNC(=O)NS(=O)(=O)c1ccc(N)cc1`, the Potency is reported as “inactive”.
For `CCCCCCCCCCCCCC(=O)OC(C)C`, the Potency was “inactive”.
For `C1CNCCN1`, the Potency was “inactive”.
For `Cc1cccc(Nc2cc(Cl)nc(SCC(=O)O)n2)c1C`, the Potency was “inactive”.
With `CCCCOCCOCCOC(C)=O` the Potency was “inactive”.
For `CCCCCCCCCCCCCCCCCC(=O)OCC(O)CO` (stereo unspecified), the Potency was “inactive”.
For `COc1ccc(C(=O)c2ccccc2)c(O)c1`, the Potency was 61.1 µM (active) and 23.7 µM (active).
For `Cc1cccc(C)c1O`, the Potency was “inactive”.
With `NC(=O)NO` the Potency was “inactive”.
With `COc1cc(C=O)ccc1O` the Potency was “inactive”.
For `CC(C)Cc1ccc(C(C)C(=O)O)cc1` (stereo unspecified), the Potency was “inactive”.
For `NC(N)=NC(N)=NCCc1ccccc1`, the Potency was “inactive”.
For `Cc1ccc(O)c(-n2nc3ccccc3n2)c1`, the Potency was 1.52 µM (active) and 1.93 µM (active) and 2.98 µM (active).
With `O=c1cc[nH]c(=O)[nH]1` the Potency was “inactive”.
For `N[C@@H](Cc1c[nH]c2ccccc12)C(=O)O`, the Potency was “inactive”.
With `OCCCc1ccccc1` the Potency was “inactive”.
With `CC1=NN(c2ccccc2)C(=O)C1` the Potency was “inactive”.
With `COC(=O)c1ccc(O)cc1` the Potency was “inactive”.

Test: qHTS assay to identify small molecule antagonists of the estrogen related receptor (ERR) signaling pathway - cell viability counter screen (AID 1224818);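 also: viability measured after 17.5 h of compound exposure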
Settings: ERR reporter cell line viability counter screen; series mostly up to 46.1 µM
In short: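 After a 6 h pre-incubation, ERR cells were dosed by pin tool with compounds, positive/negative controls or DMSO alone. Following 17.5 h at 37 C and 30 min with CellTiter-Fluor, fluorescence was recorded.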
For `CCOC(=O)C(C)(C)Oc1ccc(Cl)cc1`, the outcome was “inactive”.
For `O=C(O)Cc1cccc2ccccc12`, the outcome was “inactive”.
For `C[C@]12CC[C@@H]3c4ccc(O)cc4C[C@@H](CCCCCCCCCS(=O)CCCC(F)(F)C(F)(F)F)[C@H]3[C@@H]1CC[C@@H]2O` (stereo partly specified), the outcome was “inactive”.
For `NC(=O)NO`, the outcome was “inactive”.
With `CC(C)Cc1ccc(C(C)C(=O)O)cc1` (stereo unspecified) the outcome was “inactive”.
In the case of `N[C@@H](Cc1c[nH]c2ccccc12)C(=O)O`, the outcome is reported as “inactive”.
